Reference: PubChem BioAssay (NCI)
About 83,000 compounds went through this panel and 20% of them were active in at least one assay; those are over-represented in the sample as a whole.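 Cell lines were cultured in 96-well plates, exposed to a single compound concentration, and assessed for percent growth 48 hours later.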 A number with no mark means an inactive call. Calls of active or inactive are those of the source.

test system: EKVX NSCLC; assay: NCI-60 one-dose screen, 48 h (100 = growth as untreated, 0 = no growth, -100 = all killed); settings: 10 µM unless noted
Method: Growth inhibition of the EKVX human Non-Small Cell Lung tumor cell line is measured as a screen for anti-cancer activity. Cells are grown in 96 well plates and exposed to the test compound for 48 hours. Compounds are tested at a single concentration, which is 10^-5 M for most compounds. The reported endpoint is percent growth (GI% or GIPRCNT), where numbers from 0 - 100% represent growth inhibition, and numbers from -100% - 0 represent cell death. For example, a value of 40 represents 60% growth inhibition. A value of 0 means no net growth occurred over the course of the experiment. A value of -40 indicates 40% of cells at the beginning of the experiment died by the end of the experiment. A value of -100 means all cells are dead at the end of the experiment.
NCI-60 Human Tumor Cell Lines Screen was performed using the standard one-dose NCI protocol, which is described in more detail at https://dtp.cancer.gov/discovery_development/nci-60/default.htm.
Compounds with GIPRCNT values below 10 were considered active. Activity score was based on GIPRCNT using the following formula: […]
Score is 0 for GIPRCNT values of 100 or above, 50 for GIPRCNT values of 0, and 100 for GIPRCNT values of -100.

SMILES | growth
CCCCCCCCCCCCCCCCCC1OCC(COC(=O)O[C@]2(CC)C(=O)OCc3c2cc2n(c3=O)Cc3cc4ccccc4nc3-2)O1 (stereo not given in full) | 92.4%
c1ccc(-c2nc3sc(-c4ccccc4)cn3n2)cc1 | 78.6%
c1cc(NCCc2ccncc2)nc(-n2cnc3ccccc32)c1 | 102%
CCc1ccccc1-n1c(N)c(C#N)c(-c2ccc(Cl)cc2)c(C#N)c1=O | 97.7%
N#Cc1c(-c2ccc(Cl)cc2)nc(NCCO)[nH]c1=O | 157%
Nc1nn(C(=O)Nc2ccc(Cc3ccccc3)cc2)c2ccc(Cl)cc12 | 70%
O=C(Nc1ccc(F)cc1F)c1cc(F)ccc1O | 64.2%
COc1cc(CCC[P+](c2ccccc2)(c2ccccc2)c2ccccc2)c(OC)c2c1OCO2 | 25.4%
CSc1ncccc1C(=O)OCC(=O)Nc1oc(C)c2c(C)n[nH]c(=O)c12 | 71%
CCc1ccc(Oc2c(-c3ccc(OCc4ccc(Cl)cc4)cc3O)nn(C)c2C(F)(F)F)cc1 | 9.36% (active)
COc1ccc2c(c1)C(C)Cc1c(ncnc1-n1c(C)nc3ccccc31)N2C (stereo not given) | 43.4%
O=C1/C(=C/c2ccc(F)cc2)Sc2c(Br)cccc21 | 87.9%
NS(=O)(=O)c1ccc(N=Nc2ccc(-c3nn4cc(-c5ccccc5)nc4s3)cc2)cc1 | 96.7%
CCOc1c(B(O)O)cccc1-c1nc2ccc3[nH]ncc3c2c2c1CCCC2 | 47.5%
NCCOc1ncccc1/C=C1\C2C=CC=CC2C2C=CC(F)=CC12 (stereo not given) | 43.9%
O=C1c2ccccc2NC(n2sc3ccccc3c2=O)N1c1ccccc1 (stereo not given) | 85.5%
CCOC(=O)c1c2c(n(-c3ccc(C#N)cc3)c1-c1ccccc1)C=CCC2 | 93.2%
COC1=C(C)C(=O)c2c(c(CCCl)c3n2CCC3OC(C)=O)C1=O (stereo not given) | 0.0316% (active)
CCCCCCN1C(=O)/C(=c2\sc3n(c2=O)C2C(NN=3)N(CC)C(=O)N2CC)c2ccccc21 (stereo not given) | 65%
O=S(=O)(NCCCNc1cc(-c2c(-c3cccc(O)c3)nc3sccn23)ccn1)c1cccc2ccccc12 | 50%

SMILES | growth
CCCCn1c(=O)c(-c2cc(-c3ccc(Cl)cc3)nc(-c3ccc(Cl)cc3)c2)cc2cc(Cl)ccc21 | 105%
CSc1ccc2c(c1)c(CCN)c(C)n2Cc1ccc(Cl)c(Cl)c1 | -86.7% (active)
NCCNc1nc2ccccc2c2c(=O)c3cccc(F)c3sc12 | 74.1%
Cc1c(C(=O)N[C@@H](Cc2ccccc2)C(=O)C(=O)NCc2ccc(F)cc2)[nH]c2ccccc2c1=O | 85.3%
N#CC1=C(N)Oc2c(sc3c(Br)cccc23)C1c1ccc(Br)cc1 (stereo not given) | 45.6%
Oc1c(I)cc(I)cc1CNCCCN(Cc1ccccn1)Cc1ccccn1 | -85.6% (active)
COc1ccc(-c2c(C(=O)NS(C)(=O)=O)n(Cc3cccc(C(F)(F)F)c3)c3ccccc23)cc1 | 91%
Brc1c[n+](Cc2ccc3ccccc3c2)cn1Cc1ccc2ccccc2c1 | 60.1%
Cc1cc(C)c(-c2c(N)cc(Br)cc2Br)c(N)c1 | 65.9%
C[N+]1=C(/C=C/c2ccc(O)c3ncccc23)C(C)(C)c2ccccc21 | 58.7%
CCOC(=O)c1cn2ncnc(Oc3ccc(NC(=O)NCCN4CCN(C)CC4)c(Cl)c3)c2c1C | 66.3%
Fc1cc(-c2nnc3sc(-c4ccc(Cl)cc4Cl)nn23)c(Cl)cc1Cl | 73.3%
CCOC(=O)c1c(C)nc2c(c1N)CC(=O)N2Cc1ccc(F)cc1 | 94.9%
CN(C)CC#Cc1ccc2ncc(C#N)c(Nc3ccc(F)c(Cl)c3)c2c1 | 30.8%
COc1ccc(-n2c(N)c(-c3nc4ccccc4[nH]3)cc(C#N)c2=O)cc1 | 79.1%
Cn1cc(-c2ccc3cc(-c4ccc(CC(=O)Nc5cc(C(C)(C)C)nn5C)cc4)cnc3c2)cn1 | 23.5%
CC1Cc2ccccc2N1NC(=O)c1ccc(Cl)c(S(N)(=O)=O)c1 (stereo not given) | 108%
CCCCCCCNC(=O)CCCNc1ncnc2c1ncn2-c1cccc(C(C)O)c1 (stereo not given) | 76.4%
Cc1cc2nc3ccc(N=Nc4ccc(N(C)C)cc4)cc3n(-c3ccccc3)c-2cc1=N | -94.6% (active)
CC(=O)OC[C@H]1OC(Sc2sc(C(=O)c3ccc(C)cc3)c(N)c2-c2nc3ccccc3s2)[C@H](OC(C)=O)[C@@H](OC(C)=O)[C@@H]1OC(C)=O (stereo not given in full) | 75%
